One assay deals with MKL-1. Kind of assay: qHTS assay to identify novel small-molecules to repurpose for Merkel cell carcinoma treatment (AID 1296009). Also: nearly all actives have a fitted effect of over 60% in size. The note with it: MCC and control cell lines, CellTiter-Glo viability, 72 h; series mostly up to 46 µM. The gist of the method:
(§1)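 Viability readout: ATP luminescence (CellTiter-Glo) after 72 hr drug exposure at 37 degree celsius. Dose-response format was 8 points for NPC and 11 points for MIPE; data normalized to in-plate controls.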
Background: qHTS replaces the single test concentration by a dilution series.

A further assay has as its system MKL-2. Described as above. The note with it: MCC and control cell lines, CellTiter-Glo viability, 72 h; series mostly up to 46 µM. The gist of the method:
as §1

The next assay relates to NIH3T3. The description is as above. The note with it: MCC and control cell lines, CellTiter-Glo viability, 72 h; at 44.8 µM (top of the series) unless noted. The gist of the method: as §1
On the technique in general: ATP-based viability assays read luminescence as a measure of living cells.

Another assay relates to UISO. The assay is described as above. The note with it: MCC and control cell lines, CellTiter-Glo viability, 72 h; series mostly up to 46 µM. The gist of the method:
as §1

For another assay, the system named is WaGa. Described as above. The note with it: MCC and control cell lines, CellTiter-Glo viability, 72 h; series mostly up to 46 µM. A digest of the protocol: as §1
The next assay concerns C33A. The experiment in a line: Primary qHTS to identify gynecologic anti-cancer compounds using libraries of approved drugs and bioactive compounds (AID 1345084). Also: nearly all actives have a fitted effect of over 55% in size. The note with it: Gynecologic cancer cell panel viability, ATPlite luminescence, 48 h; series mostly up to 57.5 µM. A digest of the protocol:
(§2)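 Cell viability after 48 h drug treatment, ATPlite luminescence readout; five doses.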

In another assay the test system is CAOV3. The assay is described as above. The note with it: Gynecologic cancer cell panel viability, ATPlite luminescence, 48 h; series mostly up to 57.5 µM. The gist of the method:
as §2

For the next assay, the system named is CASKI. The assay is described as above. The note with it: Gynecologic cancer cell panel viability, ATPlite luminescence, 48 h; series mostly up to 57.5 µM. The gist of the method: as §2
A further assay deals with Es-2. The assay is described as above. The note with it: Gynecologic cancer cell panel viability, ATPlite luminescence, 48 h; series mostly up to 57.5 µM. A digest of the protocol: as §2
The subject of another assay is HeLa. The description is as above. The note with it: Gynecologic cancer cell panel viability, ATPlite luminescence, 48 h; series mostly up to 57.5 µM. A digest of the protocol:
as §2

The test system of another assay is Hek293T. Described as above. The note with it: Gynecologic cancer cell panel viability, ATPlite luminescence, 48 h, control line for the selectivity index; series mostly up to 57.5 µM. A digest of the protocol:
as §2

The subject of another assay is JEG-3. Described as above. The note with it: Gynecologic cancer cell panel viability, ATPlite luminescence, 48 h; series mostly up to 57.5 µM. A digest of the protocol: as §2
The subject of the next assay is OV90. The description is as above. The note with it: Gynecologic cancer cell panel viability, ATPlite luminescence, 48 h; series mostly up to 57.5 µM. The gist of the method: as §2
The test system of the next assay is PA-1. Described as above. The note with it: Gynecologic cancer cell panel viability, ATPlite luminescence, 48 h; series mostly up to 57.5 µM. A digest of the protocol:
as §2

The subject of a further assay is SKOV3. Described as above. The note with it: Gynecologic cancer cell panel viability, ATPlite luminescence, 48 h; series mostly up to 57.5 µM. A digest of the protocol: as §2
The subject of the next assay is Tov-21-G. The description is as above. The note with it: Gynecologic cancer cell panel viability, ATPlite luminescence, 48 h; series mostly up to 57.5 µM. The gist of the method: as §2
The subject of the next assay is Tov112D. The description is as above. The note with it: Gynecologic cancer cell panel viability, ATPlite luminescence, 48 h; series mostly up to 57.5 µM. The gist of the method:
as §2

Assay [1] can be described thus: Drug repurposing screens with cells derived from glioblastoma tumor samples (AID 1345199). Also: nearly all actives have a fitted effect of over 40% in size. Also: potency is read from the fitted curve at half-maximal effect. The note with it: GBM patient neurospheres viability, ATP luminescence, 48 h. The gist of the method:
(§3)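 Primary testing used CD133+ neurospheres from four GBM patients, seven concentrations, 48 h exposure and ATP-based viability; confirmation added three slower-growing patient lines.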

A further assay has as its system astro. The assay is described as above. The note with it: viability, ATP luminescence, 48 h; series mostly up to 45.9 µM. The gist of the method: as §3
A further assay relates to MCC-26. Kind of assay: qHTS assay to identify novel small-molecules to repurpose for Merkel cell carcinoma treatment (AID 1296009). Also: nearly all actives have a fitted effect of over 60% in size. The note with it: MCC and control cell lines, CellTiter-Glo viability, 72 h; series mostly up to 46 µM. The gist of the method:
as §1

Setting [2] is: at 45.9 µM (top of the series), tumour line B.
Setting [3] is: at 45.9 µM (top of the series), tumour line D.
The mark [4] stands for this setting: at 46 µM (top of the series), tumour line A.
Setting [5] is: at 46.1 µM (top of the series), tumour line C.

SMILES strings stand for the structures. Inconclusive results are not listed. A number with no mark means an inactive call. Calls of active or inactive are those of the source. Calls follow the shape of the dose curve; as a rule, active = well fitted curve in the direction sought with a large enough effect; inconclusive = small, poorly fitted or top-dose-only effect, or another doubt; inactive = no such curve, though single readings can be large; an effect the other way counts as inactive or inconclusive.
% is scaled to controls: 0 for no effect and ±100 for the full control effect.

For `CCC(=O)c1ccc(O)cc1`, the Potency entry in the assay with MKL-1, in the assay with MKL-2, in the assay with UISO, in the assay with WaGa, with C33A and in the assay with CAOV3 was “inactive” each time. Further, the Potency entry in the assay on CASKI, in the assay with Es-2, in the assay on HeLa, in the assay with Hek293T, with JEG-3 and with OV90 was “inactive” throughout. Moreover, the Potency entry with PA-1, in the assay with SKOV3, in the assay on Tov-21-G, in the assay with Tov112D and in the assay on astro was “inactive” each time. In the assay on NIH3T3, the result was inactive. Also, the activity, negative = cell killing in [1] (setting [2]) is -5.56%; in assay [1] (setting [3]) it was -10.1%; in assay [1] (setting [4]), -28.1%; in assay [1] (setting [5]), -21.6%.

Consider `CN(C)CCC=C1c2ccccc2CCc2ccccc21`, for which the Potency result in the assay on MCC-26, with MKL-1, in the assay with UISO, with C33A, with CAOV3 and in the assay on CASKI was “inactive” in each case. For the same molecule, the Potency result in the assay with Es-2, in the assay with HeLa, in the assay on JEG-3, with PA-1, in the assay with SKOV3 and in the assay with Tov-21-G was “inactive” each time. For the same molecule, in the assay on Tov112D, the Potency entry is “inactive”.

Consider `C/C(=C(\CCOP(=O)(O)O)SC(=O)c1ccccc1)N(C=O)Cc1cnc(C)nc1N`, for which the activity change, negative = cytotoxicity was 2.11% [at 4.84 µM] in the assay with MKL-1; 12.5% [at 4.84 µM] in the assay with MKL-2; 22.4% [at 4.84 µM] with UISO; 24.3% [at 4.84 µM] with WaGa; 4.02% [at 6.55 µM] in the assay with C33A; -0.0932% [at 6.55 µM] with CAOV3. Moreover, the activity change, negative = cytotoxicity is 2.61% [at 6.55 µM] in the assay with CASKI; -4.63% [at 6.55 µM] in the assay with Es-2; 3.42% [at 6.55 µM] with HeLa; -6.19% [at 6.55 µM] in the assay on Hek293T; -14.5% [at 6.55 µM] in the assay on JEG-3; 12.8% [at 6.55 µM] in the assay on PA-1. The results for the activity change, negative = cytotoxicity in the assay with SKOV3, in the assay with Tov-21-G and in the assay on Tov112D were 16.3% [at 6.55 µM], 4.62% [at 6.55 µM] and 5.69% [at 6.55 µM], respectively. For the same molecule, the outcome in the assay with NIH3T3 is “inactive [at 4.96 µM]”. The activity, negative = cell killing in assay [1] (at 20 µM (top of the series), tumour line C) is -2.37%; in [1] (at 21.2 µM (top of the series), tumour line B), 1.9%; in [1] (at 21.2 µM (top of the series), tumour line D), -14.8%; in assay [1] (at 21.3 µM (top of the series), tumour line A) it was -14%. Also, the Potency result in the assay on astro is “inactive”.

Take `Nc1ncnc2c1ncn2[C@@H]1O[C@H](CO)[C@@H](O)[C@H]1O`: the Potency result in the assay with MCC-26, with MKL-1, with UISO, in the assay on C33A, in the assay on CAOV3 and in the assay with CASKI was “inactive” in each case. In addition, the Potency entry in the assay on Es-2, with HeLa, in the assay on Hek293T, with JEG-3, with OV90 and in the assay with PA-1 was “inactive” each time. The Potency entry in the assay on SKOV3, in the assay with Tov-21-G, in the assay with Tov112D and in the assay with astro was “inactive” throughout. Moreover, the activity, negative = cell killing in [1] (setting [2]) was 4.34%; in assay [1] (setting [3]), 12.4%; in [1] (setting [4]) it was -12.9%; in [1] (setting [5]) it was -3.63%.

As to `Cc1c(O)cccc1C(=O)N[C@@H](CSc1ccccc1)[C@H](O)CN1C[C@H]2CCCC[C@H]2C[C@H]1C(=O)NC(C)(C)C`, the Potency entry in the assay with MCC-26, in the assay with CAOV3, in the assay on CASKI, in the assay on Es-2, in the assay with HeLa and with Hek293T was “inactive” throughout. Besides, the Potency result in the assay on JEG-3, in the assay with OV90, in the assay with PA-1, in the assay on Tov-21-G and with Tov112D was “inactive” in each case. Also, the activity, negative = cell killing in [1] (setting [5]) is 0.268%. The Potency is 6.31 µM (active) in [1] (tumour line A), 11.2 µM (active) in [1] (tumour line B), 20 µM (active) in assay [1] (tumour line D) and 35.5 µM (active) with astro.

Values taken from PubChem BioAssay (NCATS).
